# Compounds without any hit were thinned out: in the full panel of roughly 79,000, 15% have a hit. Values without a mark were called inactive. The source made the active and inactive calls. Cut-off read from the data, not from the text of the source: active = growth inhibition above about 70%; inactive = the rest.
# Assay: NCI Yeast Anticancer Drug Screen. Data for the rad50 strain (AID 155);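 note: 0% = growth of vehicle-only cultures of the same strain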
# Conditions: S. cerevisiae rad50 strain growth inhibition, hits give high values
# Experimental: Growth inhibition of yeast strains with defined genetic alterations is measured as a screen for potential anti-cancer activity. Selected strains with alterations in DNA damage repair or cell cycle control were exposed to compounds and growth inhibition was measured relative to vehicle treated controls. The strain used in this assay is rad50
# [1] = at 5.0 µM (retest, dose inferred, filed as 0.5)
# [2] = at 50.0 µM (retest, dose inferred, filed as 5.0)
SMILES,growth inhibition [1],growth inhibition [2],growth inhibition (at 50.0 µM)
N#C/C(=C\c1cc(Cl)cc(Cl)c1O)C(/C(C#N)=C/c1cc(Cl)cc(Cl)c1O)c1ccc2c(c1)OCO2 (configuration not stated),64%,98% (active),90.8% (active)
NNc1ncc2c(n1)-c1ccccc1OC2,23%,49%,47.3%
C[C@]12CC[C@H](O)CC1=CC[C@@H]1C2CC[C@]2(C)C(=O)N(N)C(=O)CC12 (some centres not stated),7%,92% (active),83.7% (active)
O=C(NC1CCN(Cc2ccccc2)CC1)c1ccccc1I,48%,73% (active),74.3% (active)
Brc1ccc(N=NN2CCCC2)cc1,14%,12%,74% (active)
O=C1CSC(c2ccc(Cl)cc2)N1c1ccc(-c2ccc(-n3c(-c4ccccc4)nc4ccccc4c3=O)cc2)cc1 (configuration not stated),-6%,84% (active),69.4%
CC1(C)CC(=O)C2=C(C1)OC1=C(C(=O)CC(C)(C)C1)C2CC(c1ccccc1)c1ccc(O)c(O)c1O (configuration not stated),22%,30%,72.2% (active)
O=C(/C=C\c1ccc(Cl)c(Cl)c1)c1cccs1,13%,-9%,58.9%
Clc1ccc(C2=NCON=C2c2ccc(Cl)cc2)cc1,17%,97% (active),87.9% (active)
COc1cccc(C2c3cc4c(cc3OC(O)C2C)OCO4)c1O (configuration not stated),-10%,8%,13.6%
O=C(/N=C1\N=Nc2nc(C(C(=O)c3cccs3)c3nc4n(c3O)/C(=N/C(=O)Nc3ccc(Cl)cc3)N=N4)c(O)n21)Nc1ccc(Cl)cc1 (configuration not stated),-22%,5%,38.7%
CCOP(=O)(OCC)/C(C#N)=C/c1ccc(Oc2ccccc2)cc1,-12%,97% (active),90.2% (active)
COc1ccc(C(=O)NCCN2CCN3Cc4[nH]c5ccccc5c4CC3C2)cc1 (configuration not stated),-1%,3%,1.65%
O=C1C(Cl)=C(Cl)C(=C2C(Cl)=C(Cl)C(=O)C(Cl)=C2Cl)C(Cl)=C1Cl,98% (active),99% (active),99.5% (active)

# Source: PubChem BioAssay (NCI)
